Measurements: PubChem BioAssay
The source made the active and inactive calls.

Assays:
[1] = tested on: Human papillomavirus type 1a protein E7 (residues 44-93); assay: HPV1a E7 fragment binders on microarrays, primary screen, biochemical, small-molecule microarray, residues 44-93, 635 nm fluorescence (AID 1108); conditions: small-molecule microarray binding, fluorescence 635 nm; higher = more signal;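 also: E7 fragment applied at 1 µg/mL in TBST for 1 h at 4 C; score combines spot fluorescence with its signal to noise ratio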
[2] = modulators of HCV replicon luciferase signal, primary screen, HCV replication inhibitor project, Huh7 cells, luciferase reporter (AID 1109); conditions: 48 h, higher = more signal;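 also: huh7 hepatoma cells harbouring a luciferase neomycin HCV replicon reporter; luciferase luminescence as measure of HCV replicon replication; test concentration not given here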
[3] = molecular target: Left-right determination factor 2 (Homo sapiens) (UniProt O00292); assay: LEFTY2 binders on small-molecule microarrays, primary screen, biochemical, small-molecule microarray, 635 nm fluorescence scan (AID 1110); conditions: LEFTY2 binding, higher = more signal
Chain of Left-right determination factor 2 (Homo sapiens) (O00292 whole entry, looked up): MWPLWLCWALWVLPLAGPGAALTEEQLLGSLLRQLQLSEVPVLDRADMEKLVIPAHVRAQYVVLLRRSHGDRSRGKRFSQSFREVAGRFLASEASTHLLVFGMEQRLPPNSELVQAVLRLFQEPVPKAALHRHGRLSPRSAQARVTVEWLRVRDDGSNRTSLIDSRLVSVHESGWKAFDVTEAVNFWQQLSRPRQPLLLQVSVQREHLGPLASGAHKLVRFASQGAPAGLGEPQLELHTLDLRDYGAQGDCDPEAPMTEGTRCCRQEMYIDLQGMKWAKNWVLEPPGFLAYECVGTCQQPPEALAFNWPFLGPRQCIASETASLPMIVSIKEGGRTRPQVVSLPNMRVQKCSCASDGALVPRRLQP

[4] = molecular target: Calmodulin-1 (Homo sapiens) (UniProt P0DP23); assay: CALM1 binders on microarrays, EGTA buffer, profiling panel, biochemical, small-molecule microarray, Cy5-labelled CALM1 (AID 1111); conditions: Cy5-CALM1 binding fluorescence, higher = more signal;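 also: labelled calmodulin applied in Tris saline Tween buffer holding calcium plus EGTA and DTT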
[5] = molecular target: Calmodulin-1 (Homo sapiens) (UniProt P0DP23); assay: calcium-bound CALM1 binders on microarrays, profiling panel, artefact control for SMM control-protein annotation, biochemical, small-molecule microarray, Cy5-labelled CALM1, plus calcium (AID 1112); conditions: Cy5-CALM1 binding fluorescence, higher = more signal;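 also: score merges spot fluorescence with signal to noise from triplicate slides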
[6] = small-molecule microarray binders of probe aWnt5a, primary screen, biochemical, biotinylated probe, 635/667 nm fluorescence (AID 1113); conditions: higher = more signal;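 also: score merges 667 nm fluorescence intensity with signal-to-noise per printed feature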
[7] = small-molecule microarray binders of probe aShh, primary screen, biochemical, biotinylated probe, 635/667 nm fluorescence (AID 1114); conditions: higher = more signal;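 also: probe is biotin-labelled aShh protein from a stem cell growth factor screen; measures binding of labelled protein to compounds printed on the slide; score merges feature fluorescence at 667 nm with signal-to-noise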
[8] = small-molecule microarray binders of probe aNog, primary screen, biochemical, biotinylated probe, 635/667 nm fluorescence (AID 1115); conditions: higher = more signal;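 also: probe is biotinylated aNog protein used at 0.15 µg/mL for 1 h at 4 C; z-score combines 667 nm fluorescence of each spot with its signal to noise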
[9] = molecular target: Torsin-1A-interacting protein 1 (Homo sapiens) (UniProt Q5JTV8); assay: LAP1 binders from COS7 cell lysate, primary screen, small-molecule microarray, 635/667 nm fluorescence (AID 1116); conditions: COS7-hLAP1 lysate binding, 635 nm fluorescence, higher = more signal
Chain of Torsin-1A-interacting protein 1 (Homo sapiens) (Q5JTV8 whole entry, looked up): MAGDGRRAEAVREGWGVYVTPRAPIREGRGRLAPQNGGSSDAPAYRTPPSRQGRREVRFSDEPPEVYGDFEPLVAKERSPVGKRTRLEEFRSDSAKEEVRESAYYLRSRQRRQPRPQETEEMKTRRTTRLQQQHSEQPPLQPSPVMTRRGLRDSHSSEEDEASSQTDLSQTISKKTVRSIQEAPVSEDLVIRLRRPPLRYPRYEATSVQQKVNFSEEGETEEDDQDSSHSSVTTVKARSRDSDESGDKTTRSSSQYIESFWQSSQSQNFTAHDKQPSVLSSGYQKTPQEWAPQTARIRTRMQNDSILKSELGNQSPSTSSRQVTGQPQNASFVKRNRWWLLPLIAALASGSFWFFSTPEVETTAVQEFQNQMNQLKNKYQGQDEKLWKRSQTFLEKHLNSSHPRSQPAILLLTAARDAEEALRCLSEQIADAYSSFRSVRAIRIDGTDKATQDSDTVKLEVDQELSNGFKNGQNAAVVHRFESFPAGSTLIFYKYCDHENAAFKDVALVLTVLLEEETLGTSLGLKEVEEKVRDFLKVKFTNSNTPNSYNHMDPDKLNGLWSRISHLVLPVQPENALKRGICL

[10] = molecular target: Alpha-bungarotoxin (Bungarus multicinctus) (UniProt P60615); assay: alpha-bungarotoxin binders on microarray, profiling panel, artefact control for SMM control protein annotation, biochemical, small-molecule microarray, Alexa647 label, 635/667 nm fluorescence (AID 1117); conditions: alpha-BTX-A647 binding fluorescence, higher = more signal
Chain of Alpha-bungarotoxin (Bungarus multicinctus) (P60615 whole entry, looked up): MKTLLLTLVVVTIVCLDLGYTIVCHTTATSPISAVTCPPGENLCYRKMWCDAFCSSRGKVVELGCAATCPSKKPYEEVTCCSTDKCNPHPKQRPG

Albumin (Bos taurus) = Albumin (Bos taurus) (UniProt P02769); assay: bovine serum albumin binders on microarray, profiling panel, artefact control for SMM control protein annotation, biochemical, small-molecule microarray, Alexa647 label, 635/667 nm fluorescence (AID 1118); conditions: BSA-A647 binding, fluorescence 635 nm, higher = more signal;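 also: score merges 667 nm emission intensity and signal-to-noise per printed compound spot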
Chain of Albumin (Bos taurus) (P02769 whole entry, looked up): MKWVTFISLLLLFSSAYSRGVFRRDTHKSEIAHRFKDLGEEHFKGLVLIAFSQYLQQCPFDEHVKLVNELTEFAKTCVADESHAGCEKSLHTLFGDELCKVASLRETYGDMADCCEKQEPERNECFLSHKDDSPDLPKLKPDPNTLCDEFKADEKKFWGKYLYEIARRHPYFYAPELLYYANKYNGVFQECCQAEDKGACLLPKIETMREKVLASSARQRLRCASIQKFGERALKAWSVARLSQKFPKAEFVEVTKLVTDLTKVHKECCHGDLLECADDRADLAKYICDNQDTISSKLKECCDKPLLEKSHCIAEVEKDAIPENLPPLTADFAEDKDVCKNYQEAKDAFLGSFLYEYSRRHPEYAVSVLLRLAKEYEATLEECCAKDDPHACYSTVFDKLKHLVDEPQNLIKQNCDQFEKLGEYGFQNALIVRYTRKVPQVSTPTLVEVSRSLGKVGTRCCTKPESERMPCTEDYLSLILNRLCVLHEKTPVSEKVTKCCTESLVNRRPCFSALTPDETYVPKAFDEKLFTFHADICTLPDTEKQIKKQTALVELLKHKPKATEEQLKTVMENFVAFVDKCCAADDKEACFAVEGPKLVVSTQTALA

[11] = small-molecule microarray binders of probe aXIP, primary screen, biochemical, NeuroSMM set, 635/667 nm fluorescence (AID 1119); conditions: higher = more signal, called active from +8 up or from −8 down;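 also: probe is the protein aXip251-270 applied at 1 µg/mL to compound-printed slides; binding of probe to printed compounds measured as 667 nm fluorescence plus signal to noise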
[12] = small-molecule binders of probe aNOTCH3, primary screen, biochemical, small-molecule microarray, 635/667 nm fluorescence (AID 1120); conditions: higher = more signal;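 also: probe is a biotin-tagged antibody raised against NOTCH3 rather than NOTCH3 protein; score merges spot fluorescence near 667 nm with spot signal to noise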
[13] = small-molecule binders of probe aNOTCH2, primary screen, biochemical, small-molecule microarray, 635/667 nm fluorescence (AID 1121); conditions: higher = more signal;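 also: score merges feature fluorescence read at 667 nm with its signal to noise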
[14] = molecular target: Carbonic anhydrase 2 (Homo sapiens) (UniProt P00918); assay: CAII small-molecule binders, profiling panel, biochemical, small-molecule microarray, Alexa647-labelled CAII (AID 1122); conditions: CAII-A647 binding fluorescence, higher = more signal
[15] = COS7 lysate on small-molecule microarray, probe aHis, 635 nm (AID 1123); conditions: COS7 cell lysate, fluorescence, higher = more signal;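 also: z-score combines 667nm fluorescence intensity with signal-to-noise per printed compound spot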
[16] = compound binding in COS7 lysate, probe aLAP1, primary screen, cell lysate, small-molecule microarray (AID 1124); conditions: probe aLAP1, fluorescence, higher = more signal;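 also: lysate comes from COS7 cells expressing LAP1 and is applied at 0.3 µg/mL; score merges spot fluorescence near 667 nm with signal-to-noise over triplicate slides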
Sam68 (KHDRBS1) = assay: Sam68 small-molecule binders, primary screen, biochemical, small-molecule microarray, 635 nm fluorescence (AID 1125); conditions: small-molecule microarray binding, higher = more signal;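 also: score merges 667 nm channel intensity with signal to noise over triplicate slides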
[17] = tested on: Chordin-like protein 2 (CHRDL2); assay: CHRDL2 small-molecule binders, primary screen, biochemical, small-molecule microarray, 635 nm fluorescence (AID 1126); conditions: small-molecule microarray binding, fluorescence 635 nm; higher = more signal;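 also: printed compound slides probed with Chrdl2 protein at 4 µg/mL for 1 h at 4 C; score merges 667 nm emission intensity with signal to noise over three replicate slides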
[18] = molecular target: Concanavalin-A (Canavalia ensiformis) (UniProt P02866); assay: ConA small-molecule binders, primary screen, artefact control for SMM control protein annotation, biochemical, small-molecule microarray, Alexa647 label, 635 nm (AID 1127); conditions: ConA-A647 binding fluorescence, higher = more signal;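 also: z combines 667 nm emission intensity with signal-to-noise across three replicate slides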
Chain of Concanavalin-A (Canavalia ensiformis) (P02866 whole entry, looked up): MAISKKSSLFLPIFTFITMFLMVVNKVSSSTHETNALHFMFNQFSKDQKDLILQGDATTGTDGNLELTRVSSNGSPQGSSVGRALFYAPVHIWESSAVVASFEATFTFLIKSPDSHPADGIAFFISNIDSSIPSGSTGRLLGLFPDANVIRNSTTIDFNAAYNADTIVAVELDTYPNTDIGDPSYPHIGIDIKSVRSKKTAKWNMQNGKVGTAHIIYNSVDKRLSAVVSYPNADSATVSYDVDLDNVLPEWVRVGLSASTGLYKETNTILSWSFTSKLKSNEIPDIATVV

Row | Structure (SMILES) | composite z-score [1] | z-score [2] | composite z-score [3] | composite z-score [4] | composite z-score [5] | composite z-score [6] | composite z-score [7] | composite z-score [8] | composite z-score [9] | composite z-score [10] | composite z-score (Albumin (Bos taurus)) | composite Z-score [11] | composite z-score [12] | composite z-score [13] | composite z-score [14] | composite z-score [15] | composite z-score [16] | composite z-score (Sam68 (KHDRBS1)) | composite z-score [17] | composite z-score [18]
1 | CN1C(=O)C2C=CC(C(O)c3ccc(F)cc3)N(Nc3ccccc3)C2C1=O (stereo not given) | 0.793 | -0.216 | 0.0204 | 0.746 | 0.693 | -0.0165 | -0.412 | -0.305 | 0.635 | 1.62 | 0.884 | 0.21 (inactive) | 0.0562 | -0.14 | 0.721 | 1.64 | -0.481 | 0.57 | -0.623 | 0.808
2 | NC(=O)NCC#Cc1ccc2c(c1)[C@]1(C(=O)N2)[C@H](C(=O)O)[C@H]2C(=O)O[C@H](c3ccccc3)[C@H](c3ccccc3)N2[C@@H]1c1ccc(OCCO)cc1 | 1.05 | -0.327 | -0.288 | 0.382 | 0.117 | 0.0077 | 0.13 | -0.265 | 0.324 | 2.01 | 0.351 | -0.131 (inactive) | -0.161 | -0.143 | 0.355 | 0.822 | 0.613 | 1.27 | 0.241 | 0.962
3 | CC(C)Cc1ccc(CN2CC[C@@H](NC(=O)Nc3ccccc3)C2)cc1 | -0.709 | -4.9 | 0.463 | -0.433 | 0.0615 | -0.0202 | -0.221 | -0.164 | -0.311 | 0.166 | 0.476 | -0.119 (inactive) | -0.133 | -0.0974 | 0.119 | -0.104 | 0.397 | -0.0489 | 0.214 | -0.0211
4 | CCOC(=O)C[C@H]1[C@H](OC(=O)Cc2ccc3c(c2)OCO3)[C@@H](NC(=O)Cc2ccc(OC)cc2)c2cc(OCCCO)ccc2N1C(=O)c1ccc2ccccc2n1 | 0.189 | -0.763 | 0.155 | -0.22 | -0.0545 | -0.0792 | 0.23 | -0.134 | 0.526 | 0.424 | 0.857 | -0.802 (inactive) | -0.0768 | -0.11 | 0.154 | 1.15 | 0.199 | 0.489 | 0.276 | -0.533
5 | CCCCCCc1nc(C2CC2)cc2c1[Si](C(C)C)(C(C)C)O[C@H]2c1ccccc1 | -1.1 | -0.0742 | 0.359 | -0.806 | -0.852 | -0.154 | -0.157 | -0.422 | -0.186 | -0.271 | -0.948 | -0.228 (inactive) | -0.0647 | -0.126 | -0.324 | -0.724 | 0.649 | -0.698 | 0.21 | 0.327
6 | C=C(COC)C(=O)CC[C@@H](OC(=O)c1cccnc1)c1ccc(OCCO)cc1 | 0.757 | -2.9 | 0.659 | -0.299 | -0.804 | -0.0944 | -0.237 | 0.678 | 0.975 | 0.661 | -0.283 | 0.517 (inactive) | 0.176 | 0.0362 | 0.751 | 1 | 0.211 | 0.629 | 1.12 | 0.388
7 | COCCOC(=O)N1C(=O)[C@@]2(c3cc(C#CCCO)ccc31)[C@H](c1ccccc1OCCO)N1[C@H](c3ccccc3)[C@H](c3ccccc3)OC(=O)[C@H]1[C@@H]2C(=O)Nc1nc2ccccc2s1 | 0.323 | -1.65 | 0.558 | 1.39 | 0.704 | -0.0519 | 0.173 | 0.429 | 1.62 | 2.29 | 0.802 | 0.048 (inactive) | 0.108 | -0.0352 | 0.729 | 2.02 | 0.967 | 1.29 | 0.0314 | 1.09
8 | C=CCN1C(=O)[C@@]2(O[C@@H](CCn3cc([C@H](O)c4ccccc4)nn3)[C@H]([Si](C)(C)c3ccc(OC)cc3)[C@H]2C)c2cc(N3CCC3=O)ccc21 | 0.627 | -3.39 | 0.225 | 0.249 | 0.294 | -0.15 | -0.138 | 0.15 | 0.116 | 0.359 | 0.292 | 0.346 (inactive) | -0.132 | -0.189 | 0.489 | 0.901 | 0.249 | 0.636 | 0.163 | 0.0967
9 | C=CC[C@@]1(C(=O)N2CCOCC2)N=C(c2ccc(OCCCO)cc2)O[C@@H]1c1ccccc1CN=[N+]=[N-] | 1.44 | -2.04 | 0.898 | 1.9 | 0.365 | 0.0998 | 0.191 | -0.333 | 1.72 | 0.943 | 0.774 | 0.28 (inactive) | 0.405 | 0.083 | 0.527 | 2.89 | 1.41 | 1.33 | -0.186 | 1.16
10 | Cn1cccc1C(O)C1C=CC2C(=O)NC(=O)C2N1Nc1ccc(Cl)cc1Cl (stereo not given) | 0.981 | -0.202 | -0.378 | 2.24 | 0.879 | 0.0044 | 0.184 | 1.92 | 2.08 | 2.28 | 1.04 | 0.589 (inactive) | 0.569 | 0.403 | 0.731 | 2.79 | 1.26 | 1.29 | -0.851 | 1.21
11 | O=C1OCC=C[C@H]2OC34C=CCN(c5ccc(Cl)cc5)C(=O)[C@H]3N(CCO)C(=O)[C@@H]4[C@@H]12 (stereo not given in full) | -0.0723 | -0.515 | -0.884 | -0.577 | 0.515 | -0.28 | -0.304 | -0.115 | 0.0143 | -0.003 | -0.212 | 0.703 (inactive) | -0.306 | -0.211 | 0.903 | 2.81 | 0.0653 | -0.381 | -1.52 | -0.606
12 | CC1=C([C@H](O)CCc2ccccc2)[C@H](CO)[C@@H]2C(=O)N(C)C(=O)[C@@H]2C1 | 0.305 | -0.581 | 0.392 | 0.489 | -0.905 | -0.197 | -0.262 | -0.416 | 0.185 | 0.224 | 0.361 | -0.297 (inactive) | 0.0313 | 0.0592 | 0.125 | 0.58 | 0.244 | 0.535 | 0.557 | 0.476
13 | CCC[C@@H]1C[C@@]1(CCC)[C@@H](NC(=O)OCc1ccccc1)c1ccc(-c2ccccc2)cc1 | -0.44 | -1.5 | -0.484 | 0.233 | 1.1 | -0.0026 | 1.42 | -0.304 | -0.143 | -0.899 | -0.477 | 0.572 (inactive) | 0.112 | 0.0339 | -0.198 | 0.27 | 0.643 | -0.303 | -0.141 | -0.914
14 | COc1ccc([Si](C)(C)[C@@H]2[C@@H](CC(=O)N(CCO)Cc3ccccc3)O[C@]3(C(=O)N(Cc4cccc(N5CCOC5=O)c4)c4ccccc43)[C@H]2C)cc1 | -0.139 | -3.7 | 0.538 | -0.561 | -0.44 | -0.173 | -0.0011 | -0.237 | 0.861 | 1.2 | -0.256 | 1.28 (inactive) | -0.269 | -0.0993 | 0.596 | 1.22 | 0.766 | 1.3 | 0.647 | 1.08
15 | O=C1NC(=O)C2C1C=CC(C(O)c1cccc3ccccc13)N2Nc1ccc(Cl)cc1Cl (stereo not given) | 1.38 | -0.445 | -0.908 | 1.49 | 0.973 | 0.0654 | 0.481 | 1.4 | 0.723 | 1.1 | 0.205 | -0.288 (inactive) | 0.0496 | 0.0915 | 0.358 | 2.12 | 0.818 | 0.762 | -0.155 | 1.07
16 | O=C1OCC=C[C@H]2OC34C=CCN(Cc5ccccc5)C(=O)[C@H]3N(CCCCCCO)C(=O)[C@@H]4[C@@H]12 (stereo not given in full) | -1.08 | 0.141 | -1.19 | -0.274 | 0.466 | -0.161 | -0.0396 | -0.302 | 2.46 | -0.367 | 0.4 | 0.604 (inactive) | -0.302 | -0.162 | 0.914 | 0.0976 | 1.31 | -0.398 | -0.694 | -0.159
17 | CCCNC(=O)[C@@]1(c2ccc([N+](=O)[O-])cc2)CC(=O)N(C2CCCCC2)[C@@H]1c1ccc(CO)cc1 | 1.5 | -0.887 | 0.357 | 0.653 | -0.0681 | -0.0285 | 0.446 | -0.0216 | 1.2 | 0.764 | 0.0308 | 0.173 (inactive) | 0.135 | -0.0406 | 0.66 | 2.01 | 0.999 | 1.25 | 0.19 | 0.95
